CYP2C19 inh: inhibitors of human CYP2C19; CYP2C19 Supersomes, luciferin-H EGE luminescence, 30 min; AID 778; inhibition, % at 5 µM; actives 21% (n = 96,000); P33261;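 active means CYP2C19 inhibition above a set limit at 5 µM in the primary screen, cut at about 50% in these data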;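 further: plate controls were negative control wells for no effect and 2.5 mM tranylcypromine positive control for full effect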
Target sequence (P33261 whole entry, looked up): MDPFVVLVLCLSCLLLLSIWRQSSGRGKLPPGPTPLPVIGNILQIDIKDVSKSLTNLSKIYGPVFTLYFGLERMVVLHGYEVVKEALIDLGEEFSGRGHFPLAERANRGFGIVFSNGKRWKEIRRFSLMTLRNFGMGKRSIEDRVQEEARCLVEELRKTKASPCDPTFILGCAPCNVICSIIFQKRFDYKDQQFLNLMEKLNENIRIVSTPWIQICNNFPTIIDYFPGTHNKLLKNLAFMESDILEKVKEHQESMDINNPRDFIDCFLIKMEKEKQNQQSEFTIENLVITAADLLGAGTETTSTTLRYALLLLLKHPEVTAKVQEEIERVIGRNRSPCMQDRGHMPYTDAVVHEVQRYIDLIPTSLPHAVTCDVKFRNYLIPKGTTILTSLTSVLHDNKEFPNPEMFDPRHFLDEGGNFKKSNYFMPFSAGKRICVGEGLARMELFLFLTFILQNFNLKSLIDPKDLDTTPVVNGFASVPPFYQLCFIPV
CYP2C19 activ: activators of human cytochrome P450 2C19. P33261. recombinant CYP2C19, luciferin-H EGE luminescence; hits give high values; 0 = fully inhibited enzyme, 1 = untreated enzyme. activation factor at 5 µM. 96,000 tested, under 10 active. AID 1025;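 active means activation factor of at least 2 at 5 µM in the primary screen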;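 further: 0 = wells with 2.5 mM tranylcypromine and 1 = vehicle-only wells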
CYP2C9 act: activators of human CYP2C9 | recombinant CYP2C9, luciferin-H conversion, luminescence; hits give high values; factor 1 = untreated enzyme, 0 = blocked | activation factor at 5 µM | P11712 | actives 1.4% (n = 96,000) | AID 1024;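 active means activation factor of 2 or more for CYP2C9 at a 5 µM dose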;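 further: 0 = sulfaphenazole-blocked wells and 1 = vehicle-only wells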
CYP2C9 inh: inhibitors of human CYP2C9 | P11712 | CYP2C9 Supersomes, luciferin-H conversion, luminescence | inhibition, % at 5 µM | actives 20% (n = 96,000) | AID 777;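 active means blocking of liver enzyme CYP2C9 beyond about 50% at 5 µM, limit read from the data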
* hit, by the source's call. An excerpt weighted towards active compounds, which were near 31% of everything screened.

SMILES	CYP2C19 inh	CYP2C19 activ	CYP2C9 act	CYP2C9 inh
COc1cccc(-c2nnc(SCC(=O)OC(C)C)n2Cc2ccco2)c1	80*	0.2	0.1	85*
OC(Cn1cccn1)c1ccccc1 (configuration not stated)	-11	1.1	1.1	-10
Cc1cc(C)c2cc(C#N)c(N3CCCC3)nc2c1	18	0.8	1	1
c1cn(CCCNc2ncnc3nc[nH]c23)cn1	15	0.8	0.6	40
CC1CCCN(C(C(=O)Nc2ccc3c(c2)OCO3)c2ccccc2)C1 (configuration not stated)	80*	0.2	0.2	82*
CCc1ccc(OCc2ccc(C(=O)NCc3ccccn3)o2)cc1	71*	0.3	0.4	55*
Cc1ccc(-n2nnnc2SCC(=O)Nc2ccccc2N2CCCCC2)cc1C	80*	0.2	0.9	11
CC1CCCN(Cc2c(O)ccc3c(=O)c(-c4nc5ccccc5s4)c(N)oc23)C1 (configuration not stated)	26	0.7	0.8	20
CC1(C)CC(=O)CC(C)(C)N1OC(=O)c1ccccn1	30	0.7	0.9	11
CCOc1ccccc1NC(=O)Cc1ccccc1OC	58*	0.4	2.2*	-120
O=C(OC(C(=O)NCc1cccs1)c1ccccc1Cl)c1ccco1 (configuration not stated)	88*	0.1	0.1	91*
CCCCn1c(=O)[nH]c(=O)c2c1nc(-c1ccncc1)n2CCOC	37	0.6	0.6	41
O=c1c(/C=N/O)c(Nc2ccccc2)nc2ccccn12	20	0.8	0.5	50*
CC(=O)Oc1ccc2c(c1)c(C(C)=O)c(C)n2C	8	0.9	0.9	6
O=C1CN(C(=O)CN2CCCC2)C(c2ccccc2)c2cc(Br)ccc2N1 (configuration not stated)	30	0.7	0.8	25
Cc1ccc(NC(=O)CSc2nnc(-c3ccc(S(=O)(=O)N4CCOCC4)cc3)n2C)cc1	29	0.7	0.6	36
O=C(C1CCCCC1)N1CCN=C1SCc1cccnc1	95*	0	0.5	46
CC(=O)Nc1ccc(C2NC(=O)c3ccccc3O2)cc1 (configuration not stated)	16	0.8	0.6	45
FC(F)(F)c1ccc(CSc2nccn2-c2ccccc2)cc1	82*	0.2	0.1	88*
CCOC(=O)N1CCC(=C(C#N)C(=O)Nc2cc(OC)ccc2OC)CC1	16	0.8	1.1	-6
CCOC(=O)Cn1c(-c2nonc2NC(=O)c2ccccc2F)nc2ccccc21	50	0.5	0.1	92*
COc1ccc(-n2nnnc2SCc2nc3ccccc3s2)cc1	95*	0	0.2	79*
O=C(OCn1ncc(Cl)c(Cl)c1=O)c1cccc(C(F)(F)F)c1	66*	0.3	1.8	-80
COc1ccc(NC(=O)C2CCN(C(=O)c3cccs3)CC2)cc1OC	-5	1	1.3	-30
CC(=O)c1ccc(NC(=O)C2CCCN2S(=O)(=O)c2ccc(F)cc2)cc1 (configuration not stated)	66*	0.3	0.3	74*
SMILES	CYP2C19 inh	CYP2C19 activ	CYP2C9 act	CYP2C9 inh
Cc1occc1-c1nnc(SCC(=O)NCc2cccs2)n1-c1ccc(F)cc1	43	0.6	0.4	63*
Cc1cc(C(=O)OCC(=O)Nc2cc(C)on2)c2ccccc2n1	56*	0.4	0.8	21
COc1ccc(C(=O)Nc2ccccc2C(=O)NC(C)C)cc1OC	5	0.9	0.6	36
CCn1c(SCc2nc3ccccc3[nH]2)nnc1-c1ccc(OC)cc1	82*	0.2	0.7	27
Cc1cc(C)n(CC(=O)Nc2ccccc2)n1	10	0.9	1.1	-6
O=C(CSc1ncnc2ccccc12)Nc1ccc(N2CCOCC2)cc1	-16	1.2	1	0
Cc1cc(C)c(C(=O)COC(=O)[C@H](C)Nc2ccc(C(F)(F)F)cc2[N+](=O)[O-])c(C)c1	79*	0.2	0.1	90*
CCOc1ccc(NC(=O)CN2CCN(CC(=O)c3ccc(OC)c(OC)c3)CC2)cc1	11	0.9	0.9	10
O=C(Nc1cccc(F)c1)C1C2C=CC3(CN(CCCN4CCOCC4)C(=O)C13)O2 (configuration not stated)	-9	1.1	1.1	-7
CS(=O)(=O)N(CCc1ccccc1)CC(=O)NCc1ccccn1	36	0.6	0.8	18
Cc1cc(N(CC(=O)O)S(C)(=O)=O)ccc1Br	16	0.8	1.1	-13
CCn1c(C(O)c2cccc(OC)c2OC)nc2ccccc21 (configuration not stated)	87*	0.1	0.7	27
COc1cc(/C=N/NC(=O)Cn2nc([N+](=O)[O-])cc2C)cc(Br)c1OCc1ccccc1	59*	0.4	0.3	74*
Cn1c(-c2ccc(F)cc2)cnc1NCc1ccccc1	32	0.7	1	3
N#CCCCn1c(-c2ccccc2)noc1=O	22	0.8	1.2	-18
CCOC(=O)c1cc(-c2cccnc2)nn1-c1ccccn1	24	0.8	0.9	8
N#Cc1c(NC(=O)CSc2nnc(-c3ccncc3)n2CC2CCCO2)sc2c1CCCC2 (configuration not stated)	69*	0.3	0.1	87*
Cc1ccc(NC(=O)C2CCCN(S(=O)(=O)c3cccs3)C2)cc1 (configuration not stated)	19	0.8	0.7	30
COCC(=O)Nc1nnc(CCc2ccccc2)s1	21	0.8	0.9	6
O=C(CSc1ncccc1C(=O)O)NCc1ccc(F)cc1	-4	1	1.1	-12
Cc1ccc(N2CCN(C(=O)c3ccccc3NC(=O)C3CC=CCC3C(=O)O)CC2)cc1 (configuration not stated)	52*	0.5	0.6	37
COC(=O)c1cccc(NC(=O)CSc2nc(=O)cc(N)n2-c2ccccc2)c1	9	0.9	0.9	11
COc1ccc(CCNc2oc(COc3ccccc3F)nc2C#N)cc1	94*	0.1	0	97*
CCSc1nnc(NC(=O)Cc2ccc(OC)cc2)s1	25	0.8	0.6	35
Clc1ccccc1Cn1nnc2c(NCC3CC3)ncnc21	51*	0.5	3.4*	-239
COc1ccccc1N1CCN(C(=O)Cn2nnc(-c3ccncc3)n2)CC1	26	0.7	0.5	46
O=C1C(Cl)=C(N2CCN(Cc3ccccc3)CC2)C(=O)N1Cc1ccccc1	15	0.8	0.5	55*
Cn1c(=O)c2c(ncn2CC(=O)N(Cc2ccccc2)c2ccccn2)n(C)c1=O	14	0.9	0.8	17

Bioassay records deposited in PubChem BioAssay by Sanford-Burnham Center for Chemical Genomics.
